Experiment [1] deals with Luciferin 4-monooxygenase (Photinus pyralis) (UniProt P08659). In words: qHTS assay to identify small molecule inhibitors of firefly luciferase (AID 1224835). Also: nearly all actives have a fitted effect of over 25% in size. An outline of the steps: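 Biochemical qHTS: compounds run as interplate titrations against purified firefly enzyme, with D-luciferin and ATP each at its KM concentration. Light output recorded by CCD imaging.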
For orientation: qHTS replaces the single test concentration by a dilution series.

Experiment [2] can be described thus: qHTS assay to identify small molecule agonists of the constitutive androstane receptor (CAR) signaling pathway - cell viability counter screen (AID 1224836). Also: nearly all actives have a fitted effect of over 45% in size. The gist of the method:
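HepG2 cells stably carrying hCAR and a CYP2B6-2.2kb reporter; 15-concentration compounds plus PK11195 (final 0.75 uM), 23 hr at 37 C/5% CO2. Viability read by CellTiter-Fluor fluorescence.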

Experiment [3] is described as follows: qHTS assay to identify small molecule antagonists of the constitutive androstane receptor (CAR) signaling pathway - cell viability counter screen (AID 1224837). Also: nearly all actives have a fitted effect of over 45% in size. An outline of the steps: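 HepG2 cells stably expressing hCAR and a CYP2B6-2.2kb reporter were plated and pre-incubated 4 hr at 37 C/5% CO2, then given compounds at 15 concentrations plus 50 nM CITCO (final). After 23 hr, viability was read by CellTiter-Fluor fluorescence.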

In experiment [4] the target is Nuclear receptor subfamily 1 group I member 3 (Homo sapiens) (UniProt Q14994). Nature of the experiment: qHTS assay to identify small molecule antagonists of the constitutive androstane receptor (CAR) signaling pathway (AID 1224838). Also: nearly all actives have a fitted effect of over 40% in size. The gist of the method:
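HepG2 cells stably co-transfected with hCAR and a CYP2B6-2.2kb luciferase reporter were seeded 4 h before compound addition at 15 concentrations. Cells were stimulated with 50 nM CITCO (final) for 24 h at 37 C; luciferase luminescence was then read.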

The target is the same in experiment [5]. In words: qHTS assay to identify small molecule agonists of the constitutive androstane receptor (CAR) signaling pathway (AID 1224839). Also: nearly all actives have a fitted effect of over 15% in size. The gist of the method: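 HepG2 cells stably co-transfected with hCAR and a CYP2B6-2.2kb luciferase reporter; compounds at 15 concentrations with 0.75 uM PK11195 present. After 24 hr at 37 C, luciferase read by ONE-Glo luminescence.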

Experiment [6] is described as follows: qHTS assay to identify small molecule antagonists of the estrogen related receptor signaling pathway with the pleiotropic PPARgamma coactivator (PGC) from Tox21 10K library - cell viability counter screen (AID 1224840; active = well fitted cell-killing curve with a large enough effect in the repeat runs, not every such curve was filed as active; also: nearly all actives have a fitted effect of over 40% in size). The gist of the method: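 PGC/ERR cells were seeded at 2,000 cells/well and left 6 hours at 37 C/5% CO2 before pin-tool addition of compounds in DMSO. After 17.5 hours at 37 C, CellTiter-Fluor was added and fluorescence read 30 minutes later.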

Experiment [7] is described as follows: qHTS assay to identify small molecule agonists of the hypoxia (HIF-1) signaling pathway - cell viability counter screen (AID 1224844; calls by dose curve; also: nearly all actives have a fitted effect of over 50% in size; also: potency is read from the fitted curve at half-maximal effect). An outline of the steps:
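HRE-bla ME-180 cells in medium with 0.5% dialyzed FBS were preincubated 5 hrs at 37C, exposed to compounds for 17 hrs, then viability was read as CellTiter-Glo luminescence after 30 min at room temperature, in the reporter wells.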

Experiment [8] in a line: qHTS assay to identify small molecule agonists of H2AX (AID 1224845; active = well fitted activation curve with a large enough effect in the signal ratio in the repeat runs, not every such curve was filed as active; the % refers to the signal ratio). An outline of the steps: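 Wild-type CHO-K1 cells, plated overnight, exposed 3hr at 37C to 15 concentrations (0.76% DMSO final). Lysed, then HTRF anti-pH2AX (S139) cryptate and anti-H2AX-d2 antibodies, 24 hr room temperature; 665/620 nm emission read.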
Experiment [9] is described as follows: qHTS assay to identify small molecule agonists of the hypoxia (HIF-1) signaling pathway (AID 1224846; active = well fitted activation curve with a large enough effect in the signal ratio in the repeat runs, not every such curve was filed as active; the % refers to the signal ratio). An outline of the steps:
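HRE-bla ME-180 cells (beta-lactamase reporter under hypoxia response element) were plated at 2,000 cells/well in medium with 0.5% dialyzed FBS, rested 5 hrs, then given compounds in DMSO for 17 hrs at 37C, 5% CO2. Reporter induction was read with CCF4-AM FRET substrate.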

Experiment [10] can be described thus: qHTS assay to identify small molecule agonists of H2AX - cell viability counter screen (AID 1224847; calls by dose curve; also: top concentration of the series differs between compounds; nearly all actives have a fitted effect of over 30% in size). An outline of the steps:
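CHO-K1 cells plated overnight at 37C, then exposed 3 h at 37C to compounds at 15 concentrations (0.76% DMSO final). Viability by CellTiter-Glo luminescence after 30 min at room temperature.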

Experiment [11] is described as follows: qHTS RealTime-Glo MT Cell Viability Assay in HepG2 cells - 24 hour (AID 1224867). Also: nearly all actives have a fitted effect of over 50% in size. The gist of the method: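 HepG2 suspension premixed with RealTime-Glo reagents is plated at 600 cells per well and left 5 h at 37 C/5% CO2. Compounds in DMSO then go in, and bioluminescence reflecting viable cell number is recorded over 40 h.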
Experiment [12] is described as follows: qHTS RealTime-Glo MT Cell Viability Assay in HEK293 cells - 32 hour (AID 1224868). Also: nearly all actives have a fitted effect of over 50% in size. Also: potency is read from the fitted curve at half-maximal effect. The gist of the method:
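Reads taken at 0, 8, 16, 24, 32 and 40 h from the same wells. HEK293 cells (600/well) carried RealTime-Glo reagents from seeding, with compound added after a 5 h settle at 37 C.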

Experiment [13] in a line: A CellTox Green Cytotoxicity Assay to monitor cytotoxicity in HEK293 cells - 0 hour (AID 1224869). Also: nearly all actives have a fitted effect of over 50% in size. An outline of the steps:
(§1)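 HEK293 cells premixed with CellTox Green dye were seeded at 600 cells/well and left 5 h at 37 C/5% CO2 before pin transfer of 23 nL compound in DMSO. Fluorescence from dye bound to dead-cell DNA was read during 40 h treatment.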

The nature of experiment [14]: A CellTox Green Cytotoxicity Assay to monitor cytotoxicity in HEK293 cells - 40 hour (AID 1224871). Also: nearly all actives have a fitted effect of over 45% in size. Also: potency is read from the fitted curve at half-maximal effect. The gist of the method:
as §1

A short description of experiment [15]: qHTS RealTime-Glo MT Cell Viability Assay in HepG2 cells - 40 hour (AID 1224870). Also: nearly all actives have a fitted effect of over 50% in size. Also: potency is read from the fitted curve at half-maximal effect. An outline of the steps:
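HepG2 cells (600/well) mixed with RealTime-Glo MT reagent, settled 5 h at 37 C/5% CO2 before compound addition. Nonlytic NanoLuc luminescence from viable-cell prosubstrate reduction read repeatedly during 40 h treatment at 37 C.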

Experiment [16] can be described thus: qHTS assay to identify small molecule antagonists of the estrogen related receptor signaling pathway with the pleiotropic PPARgamma coactivator (PGC) from Tox21 10K library (AID 1224841; call rule not given here). An outline of the steps:
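PGC/ERR reporter cells were seeded at 2,000 cells/well and held 6 hours at 37 C/5% CO2 before pin-tool addition of compounds in DMSO. After 18 hours at 37 C, One-Glo was added and luminescence read after 30 minutes at room temperature.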

Experiment [17] can be described thus: qHTS assay to identify small molecule agonists of the estrogen related receptor signaling pathway with the pleiotropic PPARgamma coactivator (PGC) from Tox21 10K library (AID 1224842). Also: nearly all actives have a fitted effect of over 15% in size. An outline of the steps: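 PGC/ERR reporter cell line, 2,000 cells per well, incubated 6 h at 37 C before 23 nL compound in DMSO was added. After 18 h at 37 C, One-Glo luminescence read following 30 min at room temperature.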

The target in experiment [18] is Thyrotropin receptor (Homo sapiens) (UniProt P16473). Nature of the experiment: qHTS assay to identify small molecule agonists of the thyroid stimulating hormone receptor (TSHR) signaling pathway (AID 1224843; calls by dose curve; also: nearly all actives have a fitted effect of over 45% in size; also: potency is read from the fitted curve at half-maximal effect). The gist of the method:
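Steps: seed 800 TSHR-HEK293 cells per well; add test compound and hold 30 min at ambient temperature; dispense cAMP-d2 then anti-cAMP cryptate; incubate 1 h at ambient; measure fluorescence intensity.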

The nature of experiment [19]: qHTS assay to identify small molecule antagonists of the estrogen related receptor (ERR) signaling pathway from Tox21 library (AID 1224848). Also: nearly all actives have a fitted effect of over 50% in size. The gist of the method:
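Luminescent reporter read-out (ONE-Glo) from NTP's ERR cell line after 18 h treatment at 37 C with DMSO-dissolved Tox21 compounds; cells pre-plated 6 h beforehand at 2,000 per well.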

Experiment [20] can be described thus: qHTS assay to identify small molecule agonists of the estrogen related receptor (ERR) signaling pathway from Tox21 library (AID 1224849; calls by dose curve; also: nearly all actives have a fitted effect of over 15% in size). The following applies: ERR reporter cell line, ONE-Glo luciferase, 18 h; at 92.4 µM (top of the series). The gist of the method: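 ERR reporter cell line (NTP) seeded, rested 6 h at 37 C/5% CO2, then pinned with Tox21 compounds in DMSO. After 18 h at 37 C, ONE-Glo luciferase luminescence was read following 30 min at room temperature.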

Values joined by “and” are separate entries in the source; they are usually repeats but may differ in a detail not shown here. Equal values may be shown once. Inconclusive results are not listed. A structure can be active in one record and inactive in another. Active and inactive are the calls of the source. Unless noted, calls follow the shape of the dose curve; as a rule, active = well fitted curve in the direction sought with a large enough effect in the repeat runs; inconclusive = weak or mixed curves; inactive = no such curve, though single readings can be large; an effect the other way counts as inactive or inconclusive.

Experimental findings from PubChem BioAssay (Tox21) are described below.
% is scaled to controls: 0 for no effect and ±100 for the full control effect.

Nuclear receptor subfamily 1 group I member 3 (Homo sapiens), sequence (Q14994 whole entry, looked up): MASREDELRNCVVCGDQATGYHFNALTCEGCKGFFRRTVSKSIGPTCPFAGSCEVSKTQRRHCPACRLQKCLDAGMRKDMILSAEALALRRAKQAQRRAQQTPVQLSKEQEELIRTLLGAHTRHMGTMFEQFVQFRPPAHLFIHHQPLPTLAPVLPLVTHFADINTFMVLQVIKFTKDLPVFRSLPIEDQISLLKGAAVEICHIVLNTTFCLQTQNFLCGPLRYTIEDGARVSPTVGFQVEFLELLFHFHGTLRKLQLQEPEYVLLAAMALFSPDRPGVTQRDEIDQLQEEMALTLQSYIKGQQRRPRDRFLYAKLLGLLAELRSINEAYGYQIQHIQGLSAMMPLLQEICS
Thyrotropin receptor (Homo sapiens), sequence (P16473 whole entry, looked up): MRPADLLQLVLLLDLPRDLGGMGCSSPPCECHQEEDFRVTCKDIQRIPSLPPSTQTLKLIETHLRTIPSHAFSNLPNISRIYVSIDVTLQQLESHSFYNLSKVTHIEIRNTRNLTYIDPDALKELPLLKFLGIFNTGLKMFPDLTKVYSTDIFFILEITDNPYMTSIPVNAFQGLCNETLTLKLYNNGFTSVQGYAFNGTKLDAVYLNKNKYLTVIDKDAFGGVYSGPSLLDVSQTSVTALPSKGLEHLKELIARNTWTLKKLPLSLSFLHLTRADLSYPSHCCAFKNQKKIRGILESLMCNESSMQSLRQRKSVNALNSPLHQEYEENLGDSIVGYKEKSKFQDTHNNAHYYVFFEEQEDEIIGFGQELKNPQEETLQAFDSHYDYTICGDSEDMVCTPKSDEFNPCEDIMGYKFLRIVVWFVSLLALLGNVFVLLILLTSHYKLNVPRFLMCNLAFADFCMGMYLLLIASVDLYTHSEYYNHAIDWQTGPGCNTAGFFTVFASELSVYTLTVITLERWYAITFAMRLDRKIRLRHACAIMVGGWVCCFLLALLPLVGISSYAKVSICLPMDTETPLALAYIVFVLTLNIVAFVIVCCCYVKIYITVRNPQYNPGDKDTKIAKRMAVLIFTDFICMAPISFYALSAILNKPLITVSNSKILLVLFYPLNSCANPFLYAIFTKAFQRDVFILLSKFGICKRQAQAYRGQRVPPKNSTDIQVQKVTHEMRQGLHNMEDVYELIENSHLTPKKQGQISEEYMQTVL
Luciferin 4-monooxygenase (Photinus pyralis), sequence (P08659 whole entry, looked up): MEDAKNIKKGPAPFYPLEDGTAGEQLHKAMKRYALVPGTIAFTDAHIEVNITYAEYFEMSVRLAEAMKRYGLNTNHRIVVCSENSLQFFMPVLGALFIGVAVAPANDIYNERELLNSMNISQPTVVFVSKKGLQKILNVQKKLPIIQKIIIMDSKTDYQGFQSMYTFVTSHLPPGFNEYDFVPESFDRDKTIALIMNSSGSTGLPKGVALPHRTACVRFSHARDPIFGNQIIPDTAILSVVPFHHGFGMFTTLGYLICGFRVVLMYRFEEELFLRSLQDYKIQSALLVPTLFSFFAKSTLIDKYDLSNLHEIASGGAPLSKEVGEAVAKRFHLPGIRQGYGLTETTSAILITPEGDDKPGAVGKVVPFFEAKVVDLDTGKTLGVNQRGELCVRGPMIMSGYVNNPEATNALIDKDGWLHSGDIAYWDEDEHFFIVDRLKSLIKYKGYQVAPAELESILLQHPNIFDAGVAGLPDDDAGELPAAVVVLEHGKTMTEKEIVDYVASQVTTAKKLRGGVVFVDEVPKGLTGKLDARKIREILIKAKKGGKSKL

On to `[Na+]`, for which the Potency result in experiment [1], in [2], in experiment [3], in [4], in experiment [5] and in [6] was “inactive” in each case. For the same molecule, the Potency result in [7], in [8], in experiment [10], in [11], in experiment [12] and in experiment [13] was “inactive” throughout. Besides, in experiment [14], the Potency result is “inactive”. Moreover, in experiment [9], the result was inactive.
Consider `CCC(=O)O[C@H]1[C@H](O[C@@H]2[C@@H](C)[C@H](O[C@H]3C[C@@](C)(OC)[C@@H](O)[C@H](C)O3)[C@@H](C)C(=O)O[C@H](CC)[C@@](C)(O)[C@H](O)[C@@H](C)C(=O)[C@H](C)C[C@@]2(C)O)O[C@H](C)C[C@@H]1N(C)C`, for which the Potency result in [1], in [2], in [3], in [8], in experiment [10] and in experiment [11] was “inactive” each time. In addition, the Potency result in experiment [12], in experiment [13] and in experiment [15] was “inactive” throughout. Further, the Potency in experiment [7] was 25.8 µM (active) and inactive; in experiment [14], 28.9 µM (active) and inactive. The molecule was called inactive in experiment [9].
On to `O=C1CCc2ccccc2O1`, for which the Potency result in experiment [1], in [2], in experiment [3], in [16], in [17] and in experiment [18] was “inactive” each time. The Potency result in experiment [7], in experiment [8], in [10], in experiment [19], in experiment [11] and in [12] was “inactive” each time. Also, the Potency entry in experiment [13], in [15] and in experiment [14] was “inactive” each time. Also, the molecule was classed as inactive in [9]. Moreover, the activity change, positive = activation in experiment [20] is -2.99% (inactive) and -9.1% (inactive).
Regarding `CCCCCCOCCOCCO`, the Potency entry in experiment [2], in experiment [3], in experiment [6], in experiment [18], in experiment [7] and in [8] was “inactive” each time. Moreover, the Potency entry in [11], in [12], in experiment [13], in experiment [15] and in experiment [14] was “inactive” throughout. The result in experiment [9] was inactive.
As for `CC(=O)Oc1ccc(C(c2ccc(OC(C)=O)cc2)c2ccccn2)cc1`, the Potency entry in [1], in [2], in [3], in [18], in experiment [8] and in [11] was “inactive” in each case. For the same molecule, the Potency result in experiment [12], in experiment [13], in experiment [15] and in experiment [14] was “inactive” each time. The Potency in experiment [7] is 109 nM (active) and 756 nM (active). Also, in [9], the molecule was called inactive.
As for `O=Cc1ccccc1C=O`, the Potency result in [1], in [7], in experiment [8], in experiment [10], in experiment [11] and in [12] was “inactive” each time. The Potency result in [13] and in [14] was “inactive” each time. Further, the Potency in [18] is 38.6 µM (active) and inactive; in [15], 38.9 µM (active) and inactive. Further, in experiment [9], the result was inactive.
With `C=C[C@H]1CN2CC[C@H]1C[C@@H]2[C@@H](O)c1ccnc2ccc(OC)cc12`, the Potency entry in experiment [2], in experiment [3], in experiment [4], in [6], in experiment [7] and in [8] was “inactive” each time. The Potency result in [10], in experiment [11], in experiment [13], in [15] and in [14] was “inactive” in each case. In addition, in [12], the Potency is 48.2 µM (active).
`CC(C)[N+](C)(CCOC(=O)C1c2ccccc2Oc2ccccc21)C(C)C`: the Potency result in experiment [1], in experiment [2], in [3], in [18], in experiment [7] and in experiment [8] was “inactive” throughout. The Potency entry in [10], in experiment [11], in experiment [12], in experiment [13], in experiment [15] and in [14] was “inactive” each time.
